Assay outcomes: PubChem BioAssay, several laboratories
Hits are enriched below; roughly 2.3% of the tested compounds scored in any of these assays.
SENP8 block-1: inhibitors of human SENP8 protease | inhibition, % at 20 µM | AID 602440 | 0.64% of 360,000 active | Q96LD8 | recombinant SENP8, Nedd8 substrate fluorescence; in the data active means inhibition mostly above about 40%, no sharp cut-off; inactive means mostly below about 27%
LGR2 antag: Drosophila LGR2 receptor signaling inhibition; AID 720647; inhibition, % at 9.99 µM; 0.35% of 380,000 active; HEK293 LGR2, CRE-luciferase, bursicon-stimulated, 4 h;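 active means drop in luminescence signal, shown as inhibition above about 50% in the replicate tests, limit read from the data, passing the limit was not always enough; inconclusive means probably only some replicates passing the limit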;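 further: agonist challenge used bursicon conditioned medium at about half maximal strength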
SENP6 block: blocks the human protease SENP6 | Q9GZR1 | Recombinant SENP6 catalytic domain, aminoluciferin luminescence | inhibition, % at 10 µM | 1.8% of 330,000 active | AID 2599;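 active means inhibition above about 50% at the single tested dose, limit read from the data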;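 further: plate controls were DMSO wells with enzyme for no effect and DMSO wells lacking enzyme for full effect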
Target sequence (Q9GZR1 628-1112 limits assumed): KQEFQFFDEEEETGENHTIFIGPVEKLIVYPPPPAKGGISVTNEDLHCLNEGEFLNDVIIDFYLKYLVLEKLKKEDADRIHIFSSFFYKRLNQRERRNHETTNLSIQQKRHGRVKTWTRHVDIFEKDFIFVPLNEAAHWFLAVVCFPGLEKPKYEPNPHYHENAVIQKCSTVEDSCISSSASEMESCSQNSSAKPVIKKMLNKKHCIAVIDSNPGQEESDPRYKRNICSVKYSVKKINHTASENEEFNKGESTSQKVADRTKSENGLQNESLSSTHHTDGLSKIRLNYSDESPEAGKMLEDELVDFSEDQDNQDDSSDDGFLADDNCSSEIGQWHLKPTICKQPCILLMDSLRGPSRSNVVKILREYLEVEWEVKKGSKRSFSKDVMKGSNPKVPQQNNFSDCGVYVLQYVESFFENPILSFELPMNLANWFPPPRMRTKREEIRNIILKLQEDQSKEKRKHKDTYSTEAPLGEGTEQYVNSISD
SENP7 inh: blocks the human protease SENP7 | recombinant SENP7, Z-RLRGG-aminoluciferin luminescence, 40 min | inhibition, % at 5 µM | 1.5% of 330,000 active | AID 434973;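 active means inhibition above about 50% at the single test dose, limit read from the data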;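 further: plate controls were DMSO with enzyme for no effect and no enzyme buffer wells for full effect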
HSP90 refold inh: HSP90 refolding inhibition in rabbit reticulocyte lysate | luciferase refolding luminescence, 3 h | inhibition, % at 5.6 µM | 0.91% of 290,000 active | AID 1789;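 active means inhibition above the screen-wide mean plus 3 SD, computed separately per campaign, cut at about 16% in these data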;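 further: 0% = DMSO wells and 100% = 60 µM geldanamycin wells; inhibitors lower the luminescence because luciferase stays unfolded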
SENP8 block-2: SENP8 protease inhibition | Q96LD8 | purified SENP8, Z-RLRGG-aminoluciferin cleavage, luminescence | inhibition, % at 10 µM | 1.2% of 330,000 active | AID 2540; in the data active means inhibition above about 50%
HSP90 confirm: confirmation of HSP90 inhibitors | shares compounds with HSP90 refold inh | rabbit reticulocyte lysate, luciferase refolding luminescence, 3 h | inhibition, % at 5.9 µM | 64% of 2,300 active; in the data active means inhibition above about 18%;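 further: 0% = vehicle wells and 100% = reference inhibitor wells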
FLuc counter: counter-screen for HSP90 inhibitors: inhibitors of firefly luciferase; purified native firefly luciferase, luminescence; inhibition, % at 5.9 µM; 48% of 2,300 active; shares compounds with HSP90 refold inh;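 active means inhibition above the mean inhibition of all tested sample wells plus 3 SD, cut at about 10% in these data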;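 further: 0% = DMSO with luciferase and 100% = wells lacking luciferase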
SENP8 conf: human SENP8 inhibition, confirmed | shares compounds with SENP7 inh | Recombinant SENP8, Z-RLRGG-aminoluciferin luminescence, 60 min | inhibition, % at 12.5 µM | 40% of 6,200 active;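 active means mean inhibition across replicates above about 50%, limit read from the data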
SENP6 conf: human SENP6 inhibition, confirmed. inhibition, % at 12.5 µM. recombinant SENP6, Z-RLRGG-aminoluciferin luminescence. 58% of 6,200 active. shares compounds with SENP7 inh
SENP7 conf: confirmation of human SENP7 protease inhibitors; shares compounds with SENP7 inh; recombinant SENP7, Z-RLRGG-aminoluciferin luminescence, 40 min; inhibition, % at 12.5 µM; 69% of 6,200 active; AID 488917
Casp3 SENP sel: caspase-3 inhibition (SENP selectivity assay) | shares compounds with SENP7 inh | purified caspase-3, Z-DEVD-aminoluciferin luminescence, 60 min | inhibition, % at 12.5 µM | 60% of 6,200 active | AID 488918;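 active means mean inhibition above about 50%, limit read from the data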;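 further: plate controls were enzyme with DMSO for no effect and wells without caspase-3 for full effect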
Target sequence (P42574 28-227 limits assumed): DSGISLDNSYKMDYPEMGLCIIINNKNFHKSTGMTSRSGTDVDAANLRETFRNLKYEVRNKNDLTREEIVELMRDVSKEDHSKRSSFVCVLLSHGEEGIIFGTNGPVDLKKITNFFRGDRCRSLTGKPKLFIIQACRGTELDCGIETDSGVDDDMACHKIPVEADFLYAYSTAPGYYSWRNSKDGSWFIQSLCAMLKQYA
SENP luc ctr: luminescence interference (SENP counter-screen); shares compounds with SENP7 inh; Pre-incubated SENP8/Z-RLRGG-aminoluciferin, luciferase luminescence interference; inhibition, % at 12.5 µM; 39% of 6,200 active; AID 488919;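 active means mean inhibition above about 50% when retested at one dose, limit read from the data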;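 further: plate controls were DMSO wells with completed reaction for no effect and substrate without enzyme for full effect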
An asterisk follows results filed as active; ? = inconclusive; . = no result shown.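 How the source made its calls, unless noted: active means mean inhibition above about 50% in the one-dose retest (limit read from the data); inactive means the rest.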

SMILES | SENP8 block-1 | LGR2 antag | SENP6 block | SENP7 inh | HSP90 refold inh | SENP8 block-2 | HSP90 confirm | FLuc counter | SENP8 conf | SENP6 conf | SENP7 conf | Casp3 SENP sel | SENP luc ctr
C(=N\Nc1nc2ccccc2[nH]1)/c1c[nH]c2ccccc12 | -76 | -58 | 12 | -8 | -4 | -1 | . | . | . | . | . | . | .
C[C@@H]1CN([C@@H](C)CO)C(=O)c2cc(C#CC3CC3)cnc2O[C@@H]1CN(C)C(=O)Nc1ccccc1 | . | -17 | . | . | . | . | . | . | . | . | . | . | .
Cc1ccc(/C=C(\C#N)C(=O)NC(C)C)o1 | 10 | -2 | -4 | 0 | 2 | -2 | . | . | . | . | . | . | .
C[C@H](CO)N1C[C@H](C)[C@@H](CN(C)C(=O)c2ccc(F)cc2)Oc2ncc(-c3ccncc3)cc2C1=O | . | 7 | . | . | . | . | . | . | . | . | . | . | .
CC(C)NC(=O)N(C)C[C@@H]1Oc2cc(C3=CCCC3)ccc2S(=O)(=O)N([C@H](C)CO)C[C@H]1C | . | 4 | . | . | . | . | . | . | . | . | . | . | .
O=C(Nc1nc2ccccc2[nH]1)c1ccc(OC(F)F)cc1 | 3 | 37 | 95* | 96* | 37* | 89* | 58* | 53* | 81* | 93* | 101* | 95* | 62*
Cc1cccc(C)c1OCC(=O)Nc1cccc(C(=O)O)c1 | 12 | 32 | 69* | 53* | 23* | 43 | 36* | 30* | 65* | 64* | 88* | 31 | 74*
COc1ccc(NC(=O)c2noc3c2CCC3)cc1 | 18 | . | 22 | 81* | 27* | 71* | 20* | 31* | 11 | 77* | 93* | 90* | 79*
CN1N=C2c3ccccc3CCC2C1c1ccc(Cl)cc1 (stereo not drawn) | -195 | -99 | 31 | 7 | 23* | 59* | 34* | 16* | -5 | -2 | 1 | -1 | -2
Cc1ccc(N=Nc2cc(C)ccc2N)cc1 | 35 | 68* | 99* | 100* | 26* | 98* | 63* | 61* | 99* | 100* | 103* | 97* | 96*
CCOc1ccc(C(=O)Nc2cccc(C(=O)O)c2C)cc1Cl | 11 | 70* | 100* | 98* | 88* | 93* | 92* | 68* | 97* | 98* | 102* | 80* | 97*
O=C(O)c1cc(N/N=C/c2ccc3c(c2)OCO3)ccc1Cl | -73 | . | 66* | 7 | 47* | 69* | 83* | 54* | 3 | 81* | 95* | 63* | 83*
Oc1c(N=Nc2ccccc2)sc2ccccc12 | 1 | -12 | 98* | 99* | 18* | 95* | 48* | 39* | 75* | 98* | 103* | 96* | 10
CO[C@@H]1CN(C)C(=O)c2ccc(NC(=O)c3ccccc3F)cc2OC[C@H](C)N(CC2CCOCC2)C[C@@H]1C | . | 7 | . | . | . | . | . | . | . | . | . | . | .
COc1ccc(NC(=O)Nc2ccc3c(c2)C(=O)N(C)C[C@@H](OC)[C@@H](C)CN[C@@H](C)CO3)cc1 | . | 3 | . | . | . | . | . | . | . | . | . | . | .
O=C(O)/C(=C\c1ccc(-c2ccccc2[N+](=O)[O-])o1)c1ccccc1 | 2 | -30 | 58* | 0 | 34* | 48 | -5 | -9 | 60* | 66* | 74* | 59* | 54*
COc1ccc(C(C[N+](=O)[O-])c2c(C)[nH]n(-c3ccccc3)c2=O)cc1 (stereo not drawn) | 84* | -4 | 65* | 61* | 26* | 48 | 50* | -9 | 18 | 60* | 36 | 0 | 0
O=C(Nc1nc2ccccc2[nH]1)c1ccccc1OC(F)F | -250 | 33 | 91* | 91* | 30* | 84* | 55* | 45* | 87* | 88* | 100* | 95* | 90*
C[C@@H]1CCCCO[C@@H](CN(C)S(=O)(=O)c2ccccc2)[C@@H](C)CN([C@@H](C)CO)C(=O)c2cc(NC(=O)c3ccncc3)ccc2O1 | . | -3 | . | . | . | . | . | . | . | . | . | . | .
Cc1ccccc1S(=O)(=O)N1C[C@H](O)COC[C@H]2O[C@H](CC(=O)NCc3ccccc3Cl)CC[C@@H]21 | . | -14 | . | . | . | . | . | . | . | . | . | . | .
CCOc1ccc2nc(-c3ccccc3)[nH]c2c1 | -277 | . | 88* | 89* | 19* | 69* | 21* | 13* | 85* | 82* | 94* | 85* | 84*
C[C@H](CO)N1C[C@H](C)[C@H](CN(C)C(=O)c2ccc(F)cc2)Oc2ncc(-c3ccncc3)cc2C1=O | . | -6 | . | . | . | . | . | . | . | . | . | . | .
CCCNC(=O)Nc1ccc2c(c1)C(=O)N(C)[C@H]1CC[C@@H](CC(=O)NCc3ccccc3)O[C@@H]1CO2 | . | 12 | . | . | . | . | . | . | . | . | . | . | .
CC(=O)N1C[C@@H]2[C@H](c3ccccc31)[C@@H](CO)N2C(=O)Nc1ccc(F)cc1 | . | 8 | . | . | . | . | . | . | . | . | . | . | .
Cc1nn(-c2ccccc2)c(Cl)c1/C=N/O | -1 | 6 | -11 | 6 | 3 | -4 | . | . | . | . | . | . | .
SMILES | SENP8 block-1 | LGR2 antag | SENP6 block | SENP7 inh | HSP90 refold inh | SENP8 block-2 | HSP90 confirm | FLuc counter | SENP8 conf | SENP6 conf | SENP7 conf | Casp3 SENP sel | SENP luc ctr
c1ccc(-c2nc3cc4ccccc4cc3[nH]2)nc1 | -319 | . | 99* | 100* | 26* | 94* | 72* | 66* | 96* | 97* | 100* | 96* | 94*
COc1cccc(NC(=O)c2cc3ccccc3o/c2=N\O)c1 | 18 | ? | 98* | 100* | 48* | 96* | 66* | 63* | 98* | 99* | 101* | 96* | 97*
Cc1cc2nc(-c3cccnc3SCC(=O)NC(C)C)[nH]c2cc1C | -371 | -78 | 90* | 87* | 34* | 82* | -3 | -23 | 86* | 85* | 98* | 88* | 9
CCS(=O)(=O)Nc1ccc2c(c1)C(=O)N(C)C[C@@H](OC)[C@@H](C)CN(C(=O)NC(C)C)[C@H](C)CO2 | . | -1 | . | . | . | . | . | . | . | . | . | . | .
Cc1cc(C)c2nc(-n3nc(C)cc3N)cc(C)c2c1 | 4 | -129 | 11 | -2 | 1 | -4 | . | . | . | . | . | . | .
O=c1c2c(nc3n1CCCCC3)sc1c(O)c(Br)ccc12 | 6 | ? | 65* | 34 | 23* | 26 | 35* | 37* | 59* | 59* | 87* | 69* | 14
COc1ccc(OC)c(S(=O)(=O)Nc2ccc(O)c3ccccc23)c1 | 18 | . | 2 | 4 | 10 | -1 | . | . | . | . | . | . | .
